These results are taken from PubChem BioAssay (NCATS).

Experiment [1] is described as follows: Cytotoxicity counterscreen for NFkB agonists and antagonists (AID 624476; also: potency is read from the fitted curve at half-maximal effect). (The purpose of a counterscreen is to sort out artefacts and off-target activity.)
Experiment [2] in a line: qHTS Assay for Identification of Small Molecule Agonists for NFkB Signaling Pathway. (AID 624478).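 Also: compounds tested together with TNF alpha at its EC50 of 10 pM; 0% is about no effect.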 In outline:
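Compounds were added with 10 pM TNF alpha (EC50 level) to ME-180 NFkB-bla cells in low-serum Opti-MEM and incubated 5 hrs at 37 C. Beta-lactamase FRET read-out used 405 nm excitation and 460 and 530 nm emission.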

Experiment [3] is described as follows: qHTS Assay for Identification of Small Molecule Antagonists for NFkB Signaling Pathway. (AID 624479; calls by dose curve;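 also: pathway stimulated with TNF alpha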; also: potency is read from the fitted curve at half-maximal effect).
Experiment [4] in a line: Cell Proliferation Assay against the TMD8 Cell Line (AID 651645).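 Also: cells exposed to compound for 48 h before reading.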 The following applies: TMD8 DLBCL cell line proliferation/viability; at 46.1 µM (top of the series). In outline: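 Seed log-phase TMD8 cells in RPMI containing 5% FBS, add compounds at once, incubate 48 hours at 37C. Equilibrate to room temperature, add CellTiter-Glo, read luminescence after 15 minutes and express relative to DMSO and bortezomib controls.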

Experiment [5] in a line: Cell Proliferation Assay against the HBL1 Cell Line (AID 651646).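 Also: cells exposed to compound for 48 h before reading.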 The following applies: HBL1 DLBCL cells; at 46.1 µM (top of the series). The procedure, abridged: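 CellTiter-Glo luminescence after 48 h compound exposure at 37C gives percent activity, with DMSO as 100% and 9.2 uM bortezomib final as 0%. Cells: 500 log-phase HBL1 per well, RPMI plus 5% FBS.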
Experiment [6] in a line: Cell Proliferation Assay against the TMD8 Cell Line (Caspase readout at 16 hrs) (AID 651712). Also: potency is read from the fitted curve at half-maximal effect. In outline: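 Caspase-Glo luminescence measured apoptosis after a 16 h, 37 C compound exposure of TMD8 cells (500 cells/well, 5% FBS RPMI). DMSO set 0% and bortezomib at 9.2 uM final set 100% activity.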
A short description of experiment [7]: Cell Proliferation Assay against the TMD8 Cell Line (Caspase readout at 8 hrs) (AID 651713). Also: potency is read from the fitted curve at half-maximal effect. In outline:
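Apoptosis read-out: Caspase-Glo luminescence after 8 h compound exposure of TMD8 lymphoma cells at 37C, 5% CO2. Signals were normalized as percent activity between DMSO and bortezomib (9.2 uM final) controls.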

The structures appear in SMILES notation. Values joined by “and” are separate entries in the source; they are usually repeats but may differ in a detail not shown here. Equal values may be shown once. Records with an inconclusive call do not appear. Active and inactive are the calls of the source. Unless noted, calls follow the shape of the dose curve; as a rule, active = well fitted curve in the direction sought with a large enough effect; inconclusive = small, poorly fitted or top-dose-only effect, or another doubt; inactive = no such curve, though single readings can be large; an effect the other way counts as inactive or inconclusive.

On to `CNC(=O)c1cc(Oc2ccc(NC(=O)Nc3cc(C(C)(C)C)nn3-c3ccc4ncccc4c3)c(F)c2)ccn1`, for which the Potency in experiment [1] is 2.64 µM (active); in experiment [3], 0.0421 µM (active). In addition, the result in experiment [2] was inactive. Also, the viability (% of control) in experiment [4] was 2.72%. For the same compound, in experiment [5], the viability, percent of control was found to be 58.7%. Moreover, in experiment [6], the Potency result is “inactive”.
With `CC(C)CC(=O)Nc1n[nH]c2c1CN(C(=O)C1CCN(C)CC1)C2(C)C`, the figures for the Potency in experiment [1], in experiment [3] and in experiment [7] were 2.35 µM (active), 0.266 µM (active) and 2.35 µM (active), respectively. In experiment [2], the compound was called inactive. The viability (% of control) in experiment [4] is 4.73%. In experiment [5], the viability, percent of control was determined as 49.6%.
As to `Cc1ccc(-c2ncn(-c3ccc(Nc4nccc(-c5cccc(N6CCOCC6)c5)n4)cc3)n2)cn1`, the results for the Potency in experiment [1], in experiment [3] and in experiment [6] were 0.935 µM (active), 0.237 µM (active) and 0.0105 µM (active), respectively. For the same compound, the call in experiment [2] was inactive. In addition, in experiment [4], the viability (% of control) was found to be 0.9%. Besides, the viability, percent of control in experiment [5] turned out to be 0.21%.
On to `Nc1nc(Nc2ccc(S(N)(=O)=O)cc2)nn1C(=O)c1c(F)cccc1F`, for which the Potency in experiment [1] was 9.35 µM (active); in experiment [3], 0.473 µM (active); in experiment [6], 5.26 µM (active); in experiment [7], 14.8 µM (active). Further, the compound was classed as inactive in experiment [2]. Moreover, the viability (% of control) in experiment [4] worked out at 6.19%. Besides, in experiment [5], the viability, percent of control was 49.5%.
Regarding `COc1cc2c(Oc3ccc(NC(=O)C4(C(=O)Nc5ccc(F)cc5)CC4)cc3F)ccnc2cc1OCCCN1CCOCC1`, the Potency is 16.6 µM (active) in experiment [1] and 16.8 µM (active) in experiment [3]. Also, the compound was called inactive in experiment [2]. For the same compound, in experiment [4], the viability (% of control) stood at 2.25%. Besides, in experiment [5], the viability, percent of control is 3.9%. The Potency entry in experiment [6] was “inactive”.
With `CC(C)[C@H](C(=O)Nc1ccc(C(=O)NO)cc1)c1ccccc1`, the Potency in experiment [1] is 18.7 µM (active); in experiment [6], 0.166 µM (active). For the same compound, the result in experiment [2] was inactive. In addition, the Potency result in experiment [3] is “inactive”. The viability (% of control) in experiment [4] stood at 0.267%. In experiment [5], the viability, percent of control worked out at 0.0861%.
`CC(C)(O)CCc1ccc(OCc2cc(-c3cccc(OC(F)F)c3)c3ncccc3c2)cc1`: the Potency entry in experiment [1] and in experiment [7] was “inactive” each time. In addition, the compound was called inactive in experiment [2]. For the same compound, the Potency in experiment [3] is 23.7 µM (active). Further, in experiment [4], the viability (% of control) was 60.9%. Also, the viability, percent of control in experiment [5] turned out to be 7.17%.
Regarding `O=C(C=Cc1cccnc1)NCCCCC1CCN(C(=O)c2ccccc2)CC1`, the Potency result in experiment [1], in experiment [3], in experiment [6] and in experiment [7] was “inactive” in each case. In addition, the outcome in experiment [2] was inactive. Further, the viability (% of control) in experiment [4] amounted to 7.31%. The viability, percent of control in experiment [5] was determined as 53.4%.
In the case of `C1Cc2[nH]nc(-c3nn[nH]n3)c2C1`, the Potency result in experiment [1], in experiment [3], in experiment [6] and in experiment [7] was “inactive” throughout. In experiment [2], the compound was classed as inactive. Besides, the viability (% of control) in experiment [4] stood at 103%. The viability, percent of control in experiment [5] turned out to be 91.7%.
`CC1(C)OC2=C(C(=O)c3ccccc3C2=O)[C@H](NCc2ccccc2)[C@H]1O`: the values for the Potency in experiment [1] and in experiment [3] were 5.26 µM (active) and 3.75 µM (active), respectively. In experiment [2], the outcome was inactive. For the same compound, in experiment [4], the viability (% of control) worked out at 5.62%. Further, in experiment [5], the viability, percent of control worked out at 6.45%. Also, in experiment [6], the Potency result is “inactive”.
`O=C(NCCS(=O)(=O)c1ccc(C(F)(F)F)cn1)c1ccc(Cl)cc1`: the Potency entry in experiment [1], in experiment [3], in experiment [6] and in experiment [7] was “inactive” in each case. The call in experiment [2] was inactive. Also, the viability (% of control) in experiment [4] amounted to 96.1%. Besides, the viability, percent of control in experiment [5] turned out to be 92%.
As to `CC[C@@H]1C(=O)N(C)c2cnc(Nc3ccc(C(=O)NC4CCN(C)CC4)cc3OC)nc2N1C1CCCC1`, the Potency in experiment [1] is 16.6 µM (active); in experiment [3], 13.3 µM (active); in experiment [6], 1.18 µM (active); in experiment [7] it was 29.6 µM (active). For the same compound, the outcome in experiment [2] was inactive. Also, the viability (% of control) in experiment [4] came out at 4.43%. Further, in experiment [5], the viability, percent of control was found to be 5.81%.
Take `COc1cccc2nc(-c3cccs3)nc(NN3C(=O)C=C(C)C3=O)c12`: the Potency entry in experiment [1] is “inactive”. Besides, the call in experiment [2] was inactive. Besides, the Potency in experiment [3] is 0.841 µM (active); in experiment [7], 0.166 µM (active). Further, the viability (% of control) in experiment [4] was 3.01%. Moreover, in experiment [5], the viability, percent of control was found to be 3.09%.
With `CCN1CCN(Cc2ccc(-c3cc4c(N[C@H](C)c5ccccc5)ncnc4[nH]3)cc2)CC1`, the Potency in experiment [1] is 33.2 µM (active); in experiment [3] it was 16.8 µM (active); in experiment [6], 16.6 µM (active). In addition, in experiment [2], the call was inactive. The viability (% of control) in experiment [4] was 1.56%. Moreover, the viability, percent of control in experiment [5] was 1.9%.
Take `COc1cc2c(Oc3ccc(-c4cnc(Nc5ccc(F)cc5)n(C)c4=O)cc3F)ccnc2cc1OCCCN1CCOCC1`: the Potency in experiment [1] was 29.6 µM (active); in experiment [3], 18.8 µM (active); in experiment [6], 16.6 µM (active). Further, the result in experiment [2] was inactive. Besides, the viability (% of control) in experiment [4] turned out to be 1.34%. In experiment [5], the viability, percent of control was 1.76%.
For `Cc1[nH]nc2ccc(-c3cncc(OC[C@@H](N)Cc4ccccc4)c3)cc12`, the Potency in experiment [1] is 4.69 µM (active); in experiment [3], 0.168 µM (active); in experiment [6], 1.32 µM (active); in experiment [7], 2.35 µM (active). For the same compound, the compound was called inactive in experiment [2]. Also, the viability (% of control) in experiment [4] was -0.774%. For the same compound, the viability, percent of control in experiment [5] came to 4.82%.
For the compound `CN1CC[C@@H](c2c(O)cc(O)c3c(=O)cc(-c4ccccc4Cl)oc23)[C@@H](O)C1`, the Potency in experiment [1] was 0.132 µM (active); in experiment [3], 0.0149 µM (active); in experiment [7], 0.0743 µM (active). Further, the compound was called inactive in experiment [2]. For the same compound, in experiment [4], the viability (% of control) was -0.0054%. Also, the viability, percent of control in experiment [5] is 41.8%.
Turning to `CCN1CCN(CC(=O)Nc2ccc(-c3cccc4c(=O)cc(N5CCOCC5)oc34)c3sc4ccccc4c23)CC1`, the Potency in experiment [1] is 5.9 µM (active); in experiment [3], 13.3 µM (active); in experiment [6] it was 0.469 µM (active); in experiment [7], 20.9 µM (active). Further, the result in experiment [2] was inactive. Also, in experiment [4], the viability (% of control) turned out to be 0.621%. Also, the viability, percent of control in experiment [5] turned out to be 0.638%.
Regarding `O=C(NC1CCNCC1)c1[nH]ncc1NC(=O)c1c(Cl)cccc1Cl`, the Potency in experiment [1] was 209 nM (active) and 296 nM (active); in experiment [3], 33.5 nM (active) and 66.8 nM (active); in experiment [6], 0.118 µM (active); in experiment [7], 332 nM (active) and 264 nM (active). Further, the outcome in experiment [2] was inactive. Moreover, the viability (% of control) in experiment [4] is 1.51% and 1.72%. The viability, percent of control in experiment [5] was 45.8% and 42.8%.
`C[C@]1(CO)CN(c2cc(C(=O)Nc3ccc4c(c3)-c3c(c(C(N)=O)nn3-c3ccc(F)cc3)CC4)c(Cl)cn2)C[C@@]1(C)CO`: the Potency entry in experiment [1] is “inactive”. Also, the compound was called inactive in experiment [2]. Further, the Potency was 5.95 µM (active) in experiment [3], 14.8 µM (active) in experiment [6] and 16.6 µM (active) in experiment [7]. In experiment [4], the viability (% of control) came to 18.6%. The viability, percent of control in experiment [5] was determined as 23.3%.
On to `CCOc1cc2ncc(C#N)c(Nc3ccc(F)c(Cl)c3)c2cc1NC(=O)C=CCN(C)C`, for which the Potency is 20.9 µM (active) in experiment [1], 11.9 µM (active) in experiment [3] and 16.6 µM (active) in experiment [7]. Moreover, the compound was classed as inactive in experiment [2]. For the same compound, the viability (% of control) in experiment [4] is -0.0881%. For the same compound, the viability, percent of control in experiment [5] stood at 2.39%.
